Experimental findings from PubChem BioAssay (NCATS) are described below.

The target in assay [1] is Cytochrome P450 3A4 (Homo sapiens) (UniProt P08684). Kind of assay: qHTS Assay for Activators of Cytochrome P450 3A4 (AID 885). Also: nearly all actives have a fitted effect of over 65% in size. The procedure, abridged:
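Activators are scored by enhanced luminescence from CYP3A4 conversion of luciferin-PPXE (25uM, equal to KM) to luciferin, after 60 min at RT with an NADPH-regenerating system.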
Background: In qHTS, concentration-response curves come from the screen itself.

Assay [2] concerns the target Cytochrome P450 2D6 (Homo sapiens) (UniProt P10635). Kind of assay: qHTS Assay for Inhibitors and Substrates of Cytochrome P450 2D6 (AID 891).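 Also: luciferin methyl ether substrate demethylated by CYP2D6 with NADPH regeneration; % is scaled to controls: 0 for no effect and ±100 for the full control effect; nearly all actives have a fitted effect of over 60% in size.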 The procedure, abridged:
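Luminescent read-out of luciferin formed by 5 nM human CYP2D6 demethylating 30 uM Luciferin-ME EGE (Km level) over 60 min at room temperature after NADPH regeneration addition. Data normalized to full inhibition by 1.43 uM quinidine.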

The target in assay [3] is Alpha-galactosidase (Coffea arabica) (UniProt Q42656). The assay can be described thus: Counterscreen for Glucocerebrosidase Inhibitors: qHTS Assay for Coffee Bean alpha-Galactosidase at pH 4.5 (AID 957).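 Also: series mostly up to about 77 µM; plate controls were enzyme alone for no effect and no enzyme for full effect.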 In a few lines: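 Fluorogenic qHTS at pH 4.5 (citrate buffer with Tween-20): 2 nM enzyme, 80 uM 4-MU-alpha-galactoside substrate, compound titrated 0.7 nM to 77 uM, 20 min room temperature. Glycine/NaOH stop; 4-MU read Ex 365/Em 440; Hill-equation AC50 against no-enzyme and enzyme controls.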
For orientation: The purpose of a counterscreen is to sort out artefacts and off-target activity.

The target is the same in assay [4]. The assay can be described thus: Counterscreen for Glucocerebrosidase Inhibitors: qHTS Assay for Coffee Bean alpha-Galactosidase at pH 5.9 (AID 998).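 Also: plate controls were uninhibited enzyme for no effect and no-enzyme basal signal for full effect.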 In a few lines:
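Fluorogenic 4-MU substrate hydrolysis, 80 uM substrate and 2 nM coffee bean alpha-galactosidase, pH 5.9 citrate buffer, 20 min at room temperature, then NaOH/glycine stop. Titration 0.7 nM–77 uM, normalized to no-enzyme and enzyme controls, AC50 via Hill equation.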

Assay [5] can be described thus: qHTS for differential inhibitors of proliferation of Plasmodium falciparum line W2 (AID 1883).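 Also: potency is read from the fitted curve at half-maximal effect; parasites grown with compound for 72 h before lysis and staining.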 The note with it: Potency: Plasmodium falciparum W2 proliferation inhibition.
Assay [6] in a line: Cytometry Cell-Based qHTS for Inhibitors of the mTORC1 Signaling Pathway in MEF cells (AID 2668). Also: potency is read from the fitted curve at half-maximal effect. In a few lines: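 Tsc2-/-, p53-/- MEFs re-expressing WT Tsc2; cpd 24 hrs, 37 degree Celsius; PFA fix, Alexa-488 p-rpS6 (Ser235/236) Ab 2 hrs RT, PI counterstain; Acumen 488nm scan; p-S6/PI ratio → % positive cells; PI count = viability.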
The nature of assay [7]: Validation screen for inhibitors of Lassa infection (AID 463096; calls by dose curve; also: % is scaled to controls: 0 for no effect and ±100 for the full control effect).
The target in assay [8] is M-phase phosphoprotein 8 (Homo sapiens) (UniProt Q99549). The assay can be described thus: qHTS Validation Assay for Inhibitors for MPP8 Chromodomain Interactions with Methylated Histone Tails (AID 488949). Also: nearly all actives have a fitted effect of over 55% in size. Also: potency is read from the fitted curve at half-maximal effect. In a few lines:
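50 nM MPP8 + 50 nM b-H3K9me3 peptide, PBS pH 7.4/0.01% Tween-20, 30 min RT; + cpd 30 min RT; + AlphaScreen donor/Ni-chelate acceptor beads 10 ug/mL final, 30 min dark; luminescence read.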

Assay [9] concerns the target D(1A) dopamine receptor (Homo sapiens) (UniProt P21728). The assay can be described thus: HTS Assay for Allosteric Agonists of the Human D1 Dopamine Receptor: Primary Screen for Potentiators (AID 488982). Also: potency is read from the fitted curve at half-maximal effect. The procedure, abridged:
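Calcium flux in an inducible, force-coupled HEK293 Trex D1 line (overnight at 30 C): agonist mode is the 180 s kinetic read after compound; potentiator mode is the following 180 s read after dopamine at EC20.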

Assay [10] is described as follows: Nrf2 qHTS screen for inhibitors: Validation (AID 493153; active = well fitted inhibition curve with a large enough effect in the main read-out, with a control signal flat, not every such curve was filed as active). The conditions noted are these: Potency: luciferase luminescence; viability change: measured here: cytotoxicity max response. In a few lines:
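Concentration-response on A549 ARE_Fluc reporter cells exposed 18-24 h at 37 C, 5% CO2. Cytotoxicity read first by CellTiter-Fluor fluorescence (Ex 405/Em 525), then Nrf2 inhibition by BugLite luminescence after 15 min.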

Assay [11] can be described thus: Inducers of the Endoplasmic Reticulum Stress Response (ERSR) in human glioma: Validation (AID 504836). Also: 0% is about no effect. The procedure, abridged: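 ERSR induction read as luciferase luminescence (Bright-Glo, 10 min at room temperature) in stably transfected human U87-MG glioma cells exposed to compounds for 16 h, using GRP78 as sensor.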
Assay [12] addresses DNA dC->dU-editing enzyme APOBEC-3G (Homo sapiens) (UniProt Q9HC16). The assay can be described thus: qHTS for inhibitors of Vif-A3G interactions: Validation (AID 588379). Also: potency is read from the fitted curve at half-maximal effect. The procedure, abridged:
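Yellow fluorescence (Ex 488, Em 500-530) of Vif-coexpressing HeLa A3G-eYFP cells, scanned by Acumen cytometer, reports blocked A3G degradation. Cells plated at 700/well overnight at 37 deg C before compound addition, then a further overnight compound incubation at 37 deg C.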

Assay [13] concerns the target Arylsulfatase A (Homo sapiens) (UniProt P15289). The assay can be described thus: qHTS screen for enhancers of Arylsulfatase A (ASA1): LOPAC Validation Assay (AID 720538). In a few lines: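 MLD patient fibroblasts (SV40, ASA-I179S), 1536-well; adhere 6 hrs; cpd 48h, 37 degree C, 5% CO2; pNCS 0.5mM final in lysis buffer, 14h RT; stop 1N NaOH final; fluor. Ex525/Em598.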

The nature of assay [14]: qHTS for Inhibitors of the Functional Ribonucleoprotein Complex (vRNP) of Lassa (LASV) Arenavirus: LASV Primary Screen - GLuc reporter signal (AID 1347082; calls by dose curve; tested in HEK293 reporter line; also: series mostly up to about 57 µM; % is scaled to controls: 0 for no effect and ±100 for the full control effect; nearly all actives have a fitted effect of over 60% in size).
A short description of assay [15]: qHTS for Inhibitors of the Functional Ribonucleoprotein Complex (vRNP) of Lassa (LASV) Arenavirus: Viability assay - alamar blue signal for LASV Primary Screen (AID 1347083; calls by dose curve; tested in HEK293 reporter line; also: series mostly up to about 57 µM; % is scaled to controls: 0 for no effect and ±100 for the full control effect; nearly all actives have a fitted effect of over 80% in size).
The nature of assay [16]: qHTS for Inhibitors of the Functional Ribonucleoprotein Complex (vRNP) of Lymphocytic Choriomeningitis Arenaviruses (LCMV): Viability assay - alamar blue signal for LCMV Primary Screen (AID 1347085; calls by dose curve; tested in HEK293 reporter line; also: series mostly up to about 57 µM; % is scaled to controls: 0 for no effect and ±100 for the full control effect; nearly all actives have a fitted effect of over 80% in size).
For assay [17], the target named is Nucleoprotein (Lymphocytic choriomeningitis virus (strain Armstrong)) (UniProt P09992). Kind of assay: qHTS for Inhibitors of the Functional Ribonucleoprotein Complex (vRNP) of Lymphocytic Choriomeningitis Arenaviruses (LCMV): LCMV Primary Screen - GLuc reporter signal (AID 1347086; calls by dose curve; also: series mostly up to about 57 µM; % is scaled to controls: 0 for no effect and ±100 for the full control effect; nearly all actives have a fitted effect of over 70% in size).
Assay [18] addresses Nuclear receptor subfamily 1 group I member 3 (Homo sapiens) (UniProt Q14994). Kind of assay: Primary qHTS for antagonist of constitutive androstane receptor (CAR) against the NCATS DSHEA and TCM libraries (AID 1794836).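 Also: HepG2 cells stably expressing hCAR with CYP2B6 luciferase reporter stimulated by CITCO; series mostly up to about 40 µM.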 In a few lines: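 Antagonist mode: CAR reporter luminescence (ONE-Glo) in HepG2-CYP2B6-hCAR cells stimulated with 48 uM CITCO (final) over 24 h at 37 C, compounds titrated; viability read first by CellTiter-Fluor fluorescence.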

Records with an inconclusive call do not appear. Some structures have more than one record in an assay (separate samples or runs), and their calls can disagree. Activity calls are given as the source filed them. Unless noted, calls follow the shape of the dose curve; as a rule, active = well fitted curve in the direction sought with a large enough effect; inconclusive = small, poorly fitted or top-dose-only effect, or another doubt; inactive = no such curve, though single readings can be large; an effect the other way counts as inactive or inconclusive.

Chain of Alpha-galactosidase (Coffea arabica) (Q42656 whole entry, looked up): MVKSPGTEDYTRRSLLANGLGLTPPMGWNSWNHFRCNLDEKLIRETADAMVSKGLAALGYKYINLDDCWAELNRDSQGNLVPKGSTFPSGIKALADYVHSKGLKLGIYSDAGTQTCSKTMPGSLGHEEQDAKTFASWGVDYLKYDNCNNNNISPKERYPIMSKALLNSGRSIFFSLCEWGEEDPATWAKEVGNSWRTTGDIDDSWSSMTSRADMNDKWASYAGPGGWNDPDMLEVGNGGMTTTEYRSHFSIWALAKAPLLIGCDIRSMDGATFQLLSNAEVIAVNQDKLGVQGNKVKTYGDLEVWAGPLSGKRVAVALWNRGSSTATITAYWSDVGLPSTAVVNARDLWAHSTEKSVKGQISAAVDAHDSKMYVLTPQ
Chain of Nucleoprotein (Lymphocytic choriomeningitis virus (strain Armstrong)) (P09992 whole entry, looked up): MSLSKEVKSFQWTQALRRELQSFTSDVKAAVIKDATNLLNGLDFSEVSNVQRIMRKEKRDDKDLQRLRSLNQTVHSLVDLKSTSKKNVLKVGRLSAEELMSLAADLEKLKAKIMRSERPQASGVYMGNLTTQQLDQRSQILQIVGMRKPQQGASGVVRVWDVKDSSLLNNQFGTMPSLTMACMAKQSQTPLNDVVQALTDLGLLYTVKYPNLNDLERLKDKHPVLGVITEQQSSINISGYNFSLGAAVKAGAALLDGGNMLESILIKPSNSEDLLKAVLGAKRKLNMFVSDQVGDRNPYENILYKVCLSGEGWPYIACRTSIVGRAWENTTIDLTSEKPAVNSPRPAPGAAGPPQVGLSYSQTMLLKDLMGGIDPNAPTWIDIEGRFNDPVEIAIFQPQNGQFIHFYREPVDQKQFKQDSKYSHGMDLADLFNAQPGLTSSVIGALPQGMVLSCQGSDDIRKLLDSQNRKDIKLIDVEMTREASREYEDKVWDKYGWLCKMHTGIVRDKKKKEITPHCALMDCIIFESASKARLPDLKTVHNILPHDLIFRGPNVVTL
Chain of M-phase phosphoprotein 8 (Homo sapiens) (Q99549 whole entry, looked up): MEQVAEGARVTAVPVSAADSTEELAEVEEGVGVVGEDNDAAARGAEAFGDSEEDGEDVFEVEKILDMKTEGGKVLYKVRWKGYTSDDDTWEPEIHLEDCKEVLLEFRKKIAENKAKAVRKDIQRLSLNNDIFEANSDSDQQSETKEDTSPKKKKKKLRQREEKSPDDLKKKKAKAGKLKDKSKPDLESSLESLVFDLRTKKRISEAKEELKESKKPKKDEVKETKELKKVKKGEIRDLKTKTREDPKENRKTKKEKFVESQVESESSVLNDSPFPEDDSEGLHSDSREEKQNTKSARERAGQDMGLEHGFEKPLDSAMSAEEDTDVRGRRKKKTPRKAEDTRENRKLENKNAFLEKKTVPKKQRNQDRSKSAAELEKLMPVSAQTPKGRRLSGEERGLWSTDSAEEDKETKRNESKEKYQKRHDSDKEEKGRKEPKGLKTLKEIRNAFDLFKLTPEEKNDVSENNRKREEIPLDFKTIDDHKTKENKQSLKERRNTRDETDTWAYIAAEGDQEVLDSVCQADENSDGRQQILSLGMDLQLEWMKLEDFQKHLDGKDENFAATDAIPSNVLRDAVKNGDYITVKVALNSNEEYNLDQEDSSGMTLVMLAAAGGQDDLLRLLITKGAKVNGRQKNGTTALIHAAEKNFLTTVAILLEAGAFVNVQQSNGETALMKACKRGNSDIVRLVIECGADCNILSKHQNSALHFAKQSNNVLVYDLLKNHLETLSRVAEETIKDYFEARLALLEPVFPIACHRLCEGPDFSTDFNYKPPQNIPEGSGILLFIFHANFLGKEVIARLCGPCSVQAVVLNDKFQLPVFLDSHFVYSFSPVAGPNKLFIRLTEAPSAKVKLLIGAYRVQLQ
Chain of Cytochrome P450 3A4 (Homo sapiens) (P08684 whole entry, looked up): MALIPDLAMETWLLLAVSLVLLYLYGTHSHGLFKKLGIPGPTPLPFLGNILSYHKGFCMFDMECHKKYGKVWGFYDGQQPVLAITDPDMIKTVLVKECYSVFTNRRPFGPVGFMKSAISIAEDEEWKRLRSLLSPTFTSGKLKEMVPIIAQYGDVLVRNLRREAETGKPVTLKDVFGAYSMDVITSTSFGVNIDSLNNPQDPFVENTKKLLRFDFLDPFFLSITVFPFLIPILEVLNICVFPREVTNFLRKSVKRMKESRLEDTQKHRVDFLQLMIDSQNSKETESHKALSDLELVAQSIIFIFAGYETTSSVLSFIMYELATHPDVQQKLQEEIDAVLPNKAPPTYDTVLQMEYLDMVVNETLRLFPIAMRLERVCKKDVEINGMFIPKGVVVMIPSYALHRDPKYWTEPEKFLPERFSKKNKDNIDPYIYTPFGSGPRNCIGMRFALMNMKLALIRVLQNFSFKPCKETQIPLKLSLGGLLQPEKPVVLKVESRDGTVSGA
Chain of Cytochrome P450 2D6 (Homo sapiens) (P10635 whole entry, looked up): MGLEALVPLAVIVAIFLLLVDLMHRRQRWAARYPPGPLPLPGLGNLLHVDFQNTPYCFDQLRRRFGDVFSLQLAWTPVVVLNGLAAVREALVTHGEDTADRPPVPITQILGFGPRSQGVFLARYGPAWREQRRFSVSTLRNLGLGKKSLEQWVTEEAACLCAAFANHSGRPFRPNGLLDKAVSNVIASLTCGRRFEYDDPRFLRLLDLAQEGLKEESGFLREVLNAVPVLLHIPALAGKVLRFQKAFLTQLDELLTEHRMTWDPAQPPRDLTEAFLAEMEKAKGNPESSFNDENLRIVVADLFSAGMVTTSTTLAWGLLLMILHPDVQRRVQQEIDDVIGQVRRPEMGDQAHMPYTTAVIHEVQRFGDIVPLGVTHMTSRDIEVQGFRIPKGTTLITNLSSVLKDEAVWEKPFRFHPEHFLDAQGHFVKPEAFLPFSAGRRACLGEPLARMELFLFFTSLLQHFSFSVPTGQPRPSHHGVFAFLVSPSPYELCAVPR
Chain of DNA dC->dU-editing enzyme APOBEC-3G (Homo sapiens) (Q9HC16 whole entry, looked up): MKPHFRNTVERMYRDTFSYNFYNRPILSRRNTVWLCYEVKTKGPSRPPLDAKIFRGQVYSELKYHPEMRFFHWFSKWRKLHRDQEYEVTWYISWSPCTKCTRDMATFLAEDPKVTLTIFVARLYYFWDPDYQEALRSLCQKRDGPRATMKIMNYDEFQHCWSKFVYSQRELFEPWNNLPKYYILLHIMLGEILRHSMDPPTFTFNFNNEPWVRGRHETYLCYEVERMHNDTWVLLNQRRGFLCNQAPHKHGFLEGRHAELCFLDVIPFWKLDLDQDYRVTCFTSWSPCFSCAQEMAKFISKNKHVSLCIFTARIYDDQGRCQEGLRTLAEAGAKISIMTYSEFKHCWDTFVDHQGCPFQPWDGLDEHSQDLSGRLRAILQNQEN
Chain of Nuclear receptor subfamily 1 group I member 3 (Homo sapiens) (Q14994 whole entry, looked up): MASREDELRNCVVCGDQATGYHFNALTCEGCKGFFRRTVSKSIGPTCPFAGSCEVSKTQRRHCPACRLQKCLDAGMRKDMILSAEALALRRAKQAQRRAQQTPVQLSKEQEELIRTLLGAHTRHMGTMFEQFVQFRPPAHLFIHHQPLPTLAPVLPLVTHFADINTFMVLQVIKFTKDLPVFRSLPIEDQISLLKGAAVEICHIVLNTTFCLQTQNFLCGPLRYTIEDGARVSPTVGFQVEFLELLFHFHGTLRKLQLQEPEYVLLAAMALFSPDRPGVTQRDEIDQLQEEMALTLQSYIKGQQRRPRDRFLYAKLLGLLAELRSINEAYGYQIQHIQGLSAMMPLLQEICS
Chain of Arylsulfatase A (Homo sapiens) (P15289 whole entry, looked up): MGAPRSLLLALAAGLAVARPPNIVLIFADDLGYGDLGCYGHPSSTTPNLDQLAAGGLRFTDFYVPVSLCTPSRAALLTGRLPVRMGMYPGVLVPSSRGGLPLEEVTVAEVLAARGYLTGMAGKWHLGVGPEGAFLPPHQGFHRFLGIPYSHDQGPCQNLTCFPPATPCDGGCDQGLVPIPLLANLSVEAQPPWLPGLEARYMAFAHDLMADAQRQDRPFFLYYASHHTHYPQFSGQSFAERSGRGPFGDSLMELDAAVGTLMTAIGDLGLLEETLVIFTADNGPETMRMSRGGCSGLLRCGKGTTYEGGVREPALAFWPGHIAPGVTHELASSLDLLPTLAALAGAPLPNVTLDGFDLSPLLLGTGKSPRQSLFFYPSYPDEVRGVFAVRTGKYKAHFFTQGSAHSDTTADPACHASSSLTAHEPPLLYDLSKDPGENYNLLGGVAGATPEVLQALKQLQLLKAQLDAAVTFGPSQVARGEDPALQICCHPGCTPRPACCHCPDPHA
Chain of D(1A) dopamine receptor (Homo sapiens) (P21728 whole entry, looked up): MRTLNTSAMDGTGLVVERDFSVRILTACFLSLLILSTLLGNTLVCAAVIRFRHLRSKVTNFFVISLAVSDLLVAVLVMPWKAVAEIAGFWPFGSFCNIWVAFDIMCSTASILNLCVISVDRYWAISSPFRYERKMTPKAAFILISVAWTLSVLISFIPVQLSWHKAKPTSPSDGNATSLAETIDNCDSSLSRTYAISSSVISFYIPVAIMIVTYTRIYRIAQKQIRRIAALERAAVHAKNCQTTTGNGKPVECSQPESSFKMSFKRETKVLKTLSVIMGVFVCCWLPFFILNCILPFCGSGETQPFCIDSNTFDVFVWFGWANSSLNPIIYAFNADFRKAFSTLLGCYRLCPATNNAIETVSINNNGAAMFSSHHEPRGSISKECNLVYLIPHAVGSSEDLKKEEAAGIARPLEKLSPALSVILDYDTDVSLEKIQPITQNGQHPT

Consider `Nc1nc2ccc(Cl)cc2c2nc(-c3ccco3)nn12`, for which the Potency result in assay [1], in [2], in assay [7], in assay [10], in assay [13] and in assay [14] was “inactive” each time. The Potency result in assay [15], in assay [16] and in assay [17] was “inactive” each time. Also, the compound was called inactive in assay [3], in [4] and in [11]. Moreover, the Potency in assay [5] was 11.2 µM (active); in [6], 5.85 µM (active); in assay [8], 50.1 µM (active) and inactive; in assay [9], 1.3 µM (active); in [12], 0.596 µM (active). Besides, in assay [10], the viability change was 11.1%.

As to `O=c1cc(-c2ccc(O)cc2)oc2cc(O)cc(O)c12`, the compound was called inactive in [3], in assay [4] and in assay [11]. In addition, the Potency result in assay [14], in [15], in assay [16], in assay [17] and in [18] was “inactive” throughout.
